# The list is not random: actives were taken first. Their share in the collection is about 9.2%.
# UCHL1 inh: human UCHL1 deubiquitinase inhibition. purified UCHL1, Ub-rhodamine cleavage fluorescence. P09936. inhibition, % at 20 µM. hit rate 0.2% among 47,000
# USP17 inh: human USP17-like deubiquitinase inhibition; A8MUK1; purified USP17, Ub-rhodamine cleavage fluorescence, 3 h; inhibition, % at 50 µM; hit rate 6.5% among 47,000
# USP8 block: inhibitors of human USP8 deubiquitinase | P40818 | purified USP8, Ub-rhodamine cleavage fluorescence, 30 min | inhibition, % at 20 µM | hit rate 4.2% among 47,000 | AID 1645853
# OTUD3 block: blocks human OTUD3 ubiquitin-rhodamine cleavage; hit rate 0.7% among 47,000; AID 1645858; Q5T2D3; purified OTUD3, Ub-rhodamine fluorescence, 2 h; inhibition, % at 25 µM
# USP10 block: human USP10 deubiquitinase inhibition. Q14694. purified USP10, Ub-rhodamine fluorescence, 60 min. inhibition, % at 20 µM. hit rate 1.1% among 47,000. AID 1645856
# USP7 block: blocks human USP7 ubiquitin-rhodamine cleavage | Q93009 | purified USP7, Ub-rhodamine cleavage fluorescence | inhibition, % at 20 µM | hit rate 0.3% among 47,000 | AID 1645854
# Target sequence (Q93009 whole entry, looked up): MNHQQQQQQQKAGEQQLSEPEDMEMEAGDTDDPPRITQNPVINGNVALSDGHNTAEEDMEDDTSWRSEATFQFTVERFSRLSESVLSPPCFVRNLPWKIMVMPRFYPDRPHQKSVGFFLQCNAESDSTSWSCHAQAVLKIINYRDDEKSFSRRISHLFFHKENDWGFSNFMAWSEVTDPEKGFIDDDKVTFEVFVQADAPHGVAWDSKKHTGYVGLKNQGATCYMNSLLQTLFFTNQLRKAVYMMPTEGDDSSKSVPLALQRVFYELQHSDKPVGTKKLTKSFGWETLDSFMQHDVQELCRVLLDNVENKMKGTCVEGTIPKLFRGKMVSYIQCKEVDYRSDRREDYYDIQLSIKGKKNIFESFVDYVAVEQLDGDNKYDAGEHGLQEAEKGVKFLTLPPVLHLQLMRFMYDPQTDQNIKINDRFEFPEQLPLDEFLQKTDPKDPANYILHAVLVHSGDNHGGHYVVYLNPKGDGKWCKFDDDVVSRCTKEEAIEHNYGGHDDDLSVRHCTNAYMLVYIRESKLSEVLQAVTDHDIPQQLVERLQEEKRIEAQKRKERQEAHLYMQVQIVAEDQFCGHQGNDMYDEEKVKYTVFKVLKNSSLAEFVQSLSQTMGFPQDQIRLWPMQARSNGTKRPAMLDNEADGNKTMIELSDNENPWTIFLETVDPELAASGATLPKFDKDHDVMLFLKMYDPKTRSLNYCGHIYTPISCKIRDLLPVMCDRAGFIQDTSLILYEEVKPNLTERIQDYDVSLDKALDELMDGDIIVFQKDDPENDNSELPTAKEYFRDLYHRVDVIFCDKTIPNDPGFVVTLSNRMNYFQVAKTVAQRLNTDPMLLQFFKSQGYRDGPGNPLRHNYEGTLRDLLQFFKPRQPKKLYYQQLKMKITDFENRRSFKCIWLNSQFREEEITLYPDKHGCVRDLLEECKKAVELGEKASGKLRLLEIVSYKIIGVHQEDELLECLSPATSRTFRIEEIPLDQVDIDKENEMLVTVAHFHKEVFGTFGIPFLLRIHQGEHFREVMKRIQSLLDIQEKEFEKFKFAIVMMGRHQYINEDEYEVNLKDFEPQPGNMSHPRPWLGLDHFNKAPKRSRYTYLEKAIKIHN
# Numbers stand for hits; 0 = inactive; - = no result shown. No stated cut-off is given here; in the data, active means inhibition above about 30%; inactive means the rest.
SMILES,UCHL1 inh,USP17 inh,USP8 block,OTUD3 block,USP10 block,USP7 block
O=C(Nc1ccc2nc(NS(=O)(=O)c3ccccc3)sc2c1)C1CCCCC1,0,0,0,0,0,0
COc1ccc(CSc2ncnc3c2sc2nc(CC(C)C)c4c(c23)CCC4)cc1,0,0,0,0,0,0
O=C(c1nnc(-c2ccc(Cl)cc2)o1)c1ccccc1F,0,0,0,0,0,0
O=C(CC1Oc2ccccc2NC1=O)Nc1ccccc1Br (configuration not stated),0,59.0,0,0,0,0
CN(C(=O)c1ccon1)[C@H]1CC[C@@]2(C)C[C@H](c3ccccc3)C[C@](C)(O2)[C@@H]1O,0,0,0,0,0,0
OCCCNc1cc(-c2cccc(C(F)(F)F)c2)nc(-c2ccccn2)n1,0,0,0,0,0,0
CN(C)c1cc(-n2cnc(C(=O)NCc3cccc(Cl)c3)c2)ncn1,0,42,0,0,0,0
O=C(c1cccnc1)c1c(N2CCOCC2)[nH]c(=O)c2ccccc12,0,37.2,0,0,0,0
N#Cc1cn(CC(=O)N2CCc3ccccc32)c2ccccc12,0,0,0,0,0,0
Cc1cccc(Cl)c1NC(=O)Nc1ccc(NC(=O)c2ccccc2O)cc1,0,53,42,0,39,0
Cc1cccc(CNS(=O)(=O)c2ccc(-c3cc(C(F)(F)F)on3)s2)c1,0,43.2,0,0,0,0
N#Cc1cccc(NC(=O)CC(=O)Nc2ccc3nc4n(c(=O)c3c2)CCCCC4)c1,0,0,55.7,0,0,0
CC1Cc2ccccc2N1C(=O)COC(=O)c1ccc2ccccc2n1 (configuration not stated),0,0,0,0,0,0
CN1CCc2c(sc3c2c(NCc2cccnc2)nc2nnnn23)C1,0,0,39,0,0,0
O=C(NC1CC1)C1c2ccccc2C(=O)N(c2ccccc2)C12CCCCC2 (configuration not stated),0,0,0,0,0,0
O=C(CC1Nc2ccccc2OC1=O)Nc1ccc(Cl)cc1 (configuration not stated),0,0,0,0,0,0
COc1cccc(NC(=O)CC2Sc3ccccc3NC2=O)c1 (configuration not stated),0,31.8,0,0,0,0
O=C(CN1CCN(S(=O)(=O)c2ccc3c(c2)OCCCO3)CC1)N1CCCc2ccccc21,0,0,0,0,0,0
O=C(Nc1ccccc1)c1ccc(-c2ccccc2)s1,0,54,0,0,0,0
O=C1CC(c2ccccc2)CC2=C1C(c1c[nH]c3ccccc13)N(C(=O)C1CC1)c1ccccc1N2 (configuration not stated),0,0,0,0,0,0
Cc1ccc(C)c(NC(=O)CC2=NS(=O)(=O)c3ccccc3N2)c1,0,0,0,0,0,0
Cc1ccc([C@H]2C[C@@H](O)[C@@H](O)[C@@H]2NC(=O)c2ccccc2)cc1,0,0,0,0,0,0
COc1cccc(NC(=O)Cn2c(COc3ccccc3)nc3ccccc32)c1,0,62.9,0,0,0,0
Cc1ccc(CN2CCN(C3CCOCC3)CC(C(N)=O)C2)cn1 (configuration not stated),0,0,0,0,0,0
Cc1ccc(NC(=O)Nc2cccn3ncnc23)cc1,0,0,0,0,0,0
SMILES,UCHL1 inh,USP17 inh,USP8 block,OTUD3 block,USP10 block,USP7 block
CC1(C)Oc2ccccc2[C@H]2OCC3(CCN(C(=O)c4cccnc4)CC3)C[C@@H]21,0,0,0,0,0,0
Cc1ccc(NC(=O)Cc2nnc3c(-c4nc(C5CC5)no4)cccn23)cc1,59.2,52.0,97.2,0,48.3,57.9
Cc1ccc(C(=O)c2cn(CC(=O)Nc3ccccc3C)c3ccc(C)cc3c2=O)cc1,0,40.3,0,0,0,0
Cc1ccc(-c2cc(C#N)c(=O)n(Cc3ccc(F)cc3)c2)cc1,0,41,0,0,0,0
COc1ccc(-c2cc3nc([C@@H](C)NC(=O)c4ccc5c(c4)OCO5)nn3cn2)cc1,0,0,32.0,0,0,0
O=C(c1ccc(N2CCc3ccccc32)nn1)N1CCc2ccccc21,0,52,0,0,0,0
COc1ccc(N2CCn3c(SCC(=O)Nc4cc(C)cc(C)c4)nnc32)cc1,0,-,49.9,0,0,0
COc1cc2c(c(OC)c1OC)-c1ccc(NCCc3ccccc3)c(=O)cc1[C@@H](NC(C)=O)CC2,0,0,0,0,0,0
Cc1oncc1-c1cnc(-c2ccccn2)s1,0,0,0,0,0,0
CCN(CC)S(=O)(=O)c1ccc2oc(N3CCOCC3)nc2c1,0,0,68,0,0,0
O=C(Cn1cnc(-c2ccccc2)cc1=O)Nc1ccc(Oc2ccccc2)cc1,0,0,45.9,0,0,0

# From PubChem BioAssay
